Experimental data from PubChem BioAssay (NCI).
Where “and” joins values, the source holds several entries; their conditions need not be identical. Equal values may be shown once. The panel holds about 83,000 compounds, 20% with a hit somewhere; the sample as a whole holds those more often.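 A percent growth of 40 corresponds to 60% growth inhibition; 0 means no net growth; -100 means all cells died. Active threshold: below 10.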 Unmarked numbers belong to inactive results. Calls of active or inactive are those of the source.

These compounds were tested on KM12 colon (assay: NCI-60 one-dose screen, 48 h (100 = growth as untreated, 0 = no growth, -100 = all killed)). Conditions: 10 µM.
Protocol: Growth inhibition of the KM12 human tumor cell line is measured as a screen for anti-cancer activity. Cells are grown in 96 well plates and exposed to the test compound for 48 hours. Compounds are tested at a single concentration, which is 10^-5 M for most compounds. The reported endpoint is percent growth (GI% or GIPRCNT), where numbers from 0 - 100% represent growth inhibition, and numbers from -100% - 0 represent cell death. For example, a value of 40 represents 60% growth inhibition. A value of 0 means no net growth occurred over the course of the experiment. A value of -40 indicates 40% of cells at the beginning of the experiment died by the end of the experiment. A value of -100 means all cells are dead at the end of the experiment.
NCI-60 Human Tumor Cell Lines Screen was performed using the standard one-dose NCI protocol, which is described in more detail at https://dtp.cancer.gov/discovery_development/nci-60/default.htm.
Compounds with GIPRCNT values below 10 were considered active. Activity score was based on GIPRCNT using the following formula: […]
Score is 0 for GIPRCNT values of 100 or above, 50 for GIPRCNT values of 0, and 100 for GIPRCNT values of -100.

Q: Which growth does the source give for `S=C(SSC(=S)N1CCCCC1)N1CCCCC1` here?
A: Its growth is 102%.

Same assay, conditions: 10 µM unless noted

Q: Which growth does the source give for `COc1ccc(OC)c(/C=C/[N+](=O)[O-])c1` here?
A: The growth was 11.7%.

Q: Which growth does the source give for `CC[C@@]1(O)C[C@H](OC2CC(N(C)C)C(O)C(C)O2)c2c(O)c3c(c(O)c2[C@H]1OC1CC(N(C)C)C(O)C(C)O1)C(=O)c1cccc(O)c1C3=O` (stereo not given in full) here?
A: The growth was -50.3% (active).

Q: `CC1=C2C(=O)[C@H]3[C@@H](CC=C4C[C@@H](O)CC[C@@]43C)[C@@H]2CC[C@]12O[C@@H]1C[C@H](C)CN[C@H]1[C@H]2C` was tested. Which growth did it give?
A: The growth was 112%.

Q: `CN1CCN(c2ccc([N+](=O)[O-])c3no[n+]([O-])c23)CC1` was tested. Which growth did it give?
A: Its growth is -82.8% (active).

Q: For `CCCCCCCCCCCC1CCCC(C)N1` (stereo not given), which growth is on record?
A: Its growth is 44%.

Q: `Cc1c(N)nc([C@H](CC(N)=O)NC[C@H](N)C(N)=O)nc1C(=O)N[C@H](C(=O)N[C@H](C)[C@@H](O)[C@H](C)C(=O)N[C@H](C(=O)NCCc1nc(-c2nc(C(=O)NCCC[S+](C)C)cs2)cs1)[C@@H](C)O)C(OC1OC(CO)C(O)C(O)C1OC1OC(CO)C(O)C(OC(N)=O)C1O)c1cnc[nH]1` (stereo not given in full) was tested. Which growth did it give?
A: Its growth is 80.9% [2.5 µM].

Q: With `Cc1cc(N=Nc2ccccc2C)ccc1N` as the compound, how does the growth read?
A: The growth was 78.2%.

Q: `CC[n+]1c(-c2ccccc2)c2cc(N)ccc2c2ccc(N)cc21` was tested. Which growth did it give?
A: Its growth is 7.69% (active).

Q: For `CC1=C(CO)C2=C(C)C3(CC3)[C@@](C)(O)C(=O)C2=C1`, which growth is on record?
A: Its growth is 12.4%.

Q: `Cc1ccc(C(=O)OC(C(=O)O)C(OC(=O)c2ccc(C)cc2)C(=O)O)cc1` (stereo not given) (tested in a mixture with another compound) was tested. Which growth did it give?
A: Its growth is 58.9%.

Q: For `NCCc1ccc(OCc2ccccc2)c(OCc2ccccc2)c1`, which growth is on record?
A: Its growth is 80.7%.

Q: For `O=C1c2ccccc2C(=O)C(Cl)C1Cl` (stereo not given), which growth is on record?
A: The growth was 56.8%.

Q: `COC1CC(CC2CCC(C)C(C(C)C(=O)O)O2)OC2(OC(C)(C3CCC(C)(C4OC(C5OC(O)(CO)C(C)CC5C)CC4C)O3)CC2C)C1C` (stereo not given) was tested. Which growth did it give?
A: Its growth is -33.4% (active).

Q: With `CCC1(O)CC(OC2CC(N(C)C)C(OC3CC4OC5CC(=O)C(C)OC5OC4C(C)O3)C(C)O2)c2c(cc3c(c2O)C(=O)c2c(O)ccc(O)c2C3=O)C1C(=O)OC` (stereo not given) as the compound, how does the growth read?
A: The growth was -55.3% (active).

Q: For `COc1cccc2c1cc([N+](=O)[O-])c1c(C(=O)O)cc3c(c12)OCO3`, which growth is on record?
A: The growth was 84.6% and 99.1%.

Q: `C[C@H]1CCC/C=C/[C@@H]2C[C@H](O)C[C@H]2[C@H](O)/C=C/C(=O)O1` was tested. Which growth did it give?
A: Its growth is -59.8% (active).

Q: For `Oc1cccc2cccnc12`, which growth is on record?
A: Its growth is 102% and 106% and 103%.

Q: `COC1=C(C)C(=O)C2=C(C1=O)C(CO)N1C(C#N)C3CC4C(C1C2N1CCOC41)N3C` (stereo not given) was tested. Which growth did it give?
A: The growth was -60.8% (active).

Q: Which growth does the source give for `COc1ccccc1/C=C(/C)[N+](=O)[O-]` here?
A: Its growth is 70% and 99.8%.

Q: With `Oc1cc[c]([Hg][Cl])cc1` as the compound, how does the growth read?
A: The growth was 97.4%.

Q: For `C[C@]12CC[C@H](O)CC1=CC[C@@H]1[C@@H]2CC[C@]2(C)C(=O)CC[C@@H]12`, which growth is on record?
A: The growth was 97.1%.

Q: How did the growth turn out when `CC(=O)O[C@H]1C[C@@H]2OC3C=C(C)CCC3(C)[C@@]1(C)[C@@]21CO1` (stereo not given in full) was run?
A: The growth was -21.9% (active) and -43% (active).

Q: `CC[C@@]1(O)C(=O)OCc2c1cc1n(c2=O)Cc2cc3ccccc3nc2-1` was tested. Which growth did it give?
A: The growth was -42.1% (active).

Q: With `CCOC(=O)C(NC(=O)C(Cc1ccc(N(CCCl)CCCl)cc1)NC(C)=O)C(C)C` (stereo not given) as the compound, how does the growth read?
A: The growth was 94.8%.

Q: Which growth does the source give for `CC[C@](O)(C(=O)O)c1cc2n(c(=O)c1CO)Cc1cc3ccccc3nc1-2` here?
A: The growth was -29.9% (active).

Q: With `CC[C@@]1(O)C[C@H](OC2CC(N(C)C)C(OC3CC(O)C(OC4CCC(=O)C(C)O4)C(C)O3)C(C)O2)c2c(cc3c(c2O)C(=O)c2c(O)ccc(O)c2C3=O)[C@H]1C(=O)OC` (stereo not given in full) as the compound, how does the growth read?
A: Its growth is -14.9% (active).

Q: With `CCC(=O)OC1CCn2c1nc1c2C(=O)C(C)=C(N2CC2)C1=O` (stereo not given) as the compound, how does the growth read?
A: Its growth is -35.1% (active).

Q: How did the growth turn out when `CO[C@H](/C(C)=C/C=C/C(C)=C/c1coc(C)n1)[C@H](C)[C@H]1C[C@@H](O)[C@@]2(C)O[C@H]2/C=C/[C@@H](C)[C@@H]2C[C@@H](CC(=O)O2)C[C@H]2O[C@@H]2C(=O)O1` was run?
A: The growth was -17.9% (active).

Same assay, conditions: 100 µM

Q: Which growth does the source give for `S=C(SSC(=S)N1CCCCC1)N1CCCCC1` here?
A: Its growth is -18.5% (active).
